Only some compounds are listed: those with a hit (about 3.4% of all), similar ones and a draw of the others.
hgDAF-12 ag – hgDAF-12 agonism, primary luciferase screen. HEK293 GAL4-hgDAF12 UAS-luciferase reporter, agonist luminescence; normalized to butyrate control. activation, % at 6.8 µM. 370,000 compounds, 1.8% hits. AID 687014;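 active means activation above a cutoff set at the mean of all screened compounds plus 3 SD, cut at about 10% in these data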;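 further: 0% = DMSO wells and 100% = sodium butyrate wells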
APP 5'UTR act – APP 5'UTR luciferase reporter activation; SH-SY5Y APP 5'UTR luciferase reporter, luminescence; zero percent = DMSO vehicle wells; activation, % at 2 µM; 190,000 compounds, 1% hits; AID 1276;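 active means activation above a set limit, based on mean plus 3 SD of controls, cut at about 140% in these data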
ssDAF-12 act – activates DAF-12 receptor from parasite S. stercoralis; 370,000 compounds, 1% hits; activation, % at 6.8 µM; HEK293 ssDAF-12/GRIP1 lit1-tk-luc reporter, luminescence; % of 3 µM dafachronic acid response; AID 652126;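 active means activation above the mean over all tested compounds plus 3 SD, cut at about 0.9% in these data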;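 further: 0% = DMSO-only wells and 100% = 3 µM delta7-dafachronic acid wells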
NF-kB neuron act – raises NF-kB expression in human neuronal cells. NF-kB reporter expression; active compounds read high. fold change at 12.5 µM. AID 1239. 190,000 compounds, 1.6% hits; in the data active means fold change above about 3.3
hcDAF-12 act – activators of H. contortus DAF-12 nuclear receptor; HEK293 hcDAF-12 lit1-tk-luc reporter, luminescence; 0% DMSO, 100% Δ7-dafachronic acid; activation, % at 6.8 µM; 370,000 compounds, 1.4% hits; AID 652067;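 active means activation above the mean of all tested compounds plus 3 SD, cut at about 5.5% in these data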;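 further: 100% = response to 3 µM Δ7-dafachronic acid high control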
* marks the source's active call; other numbers are inactive results; . = not tested or not shown.

SMILES	hgDAF-12 ag	APP 5'UTR act	ssDAF-12 act	NF-kB neuron act	hcDAF-12 act
COc1ccc(CNC(=O)c2ccc(Cl)c(NC3=NC4CS(=O)(=O)CC4S3)c2)cc1 (stereo not drawn)	11*	.	-1	.	-1
Cn1c(SCc2ccccc2)nnc1-c1ccco1	13*	41	-1	1.9	-1
COC(=O)[C@H](C(C)C)N(Cc1cn(CC2CCCCC2)nn1)S(=O)(=O)c1ccc(F)cc1Br	-1	.	-2	.	-1
O=C(Nc1ccccc1)Nc1ccccc1	12*	.	-1	.	1
C=CCN(C)CC#CCCCCl	0	.	-1	.	0
O=C(O)CCCC(=O)Nc1c(F)c(F)c(F)c(F)c1F	0	-11	-1	1.2	-1
CCOc1ccc(-c2cc(C(=O)NCc3ccc(F)cc3)[nH]n2)c(C)c1	3	.	-1	.	-2
CC(=O)N[C@@H](C)CCc1ccc(Oc2ccc(OC(C)C)nc2)cc1	0	.	-2	.	-4
O=C(/C=C/c1ccc2c(c1)OCO2)Nc1cccnc1	11*	162*	-1	0.99	3
C=CCn1c(COc2cccc3ccc(C)nc23)nnc1SCC(=O)OC	1	24	0.9*	0.94	3
CCOc1ccc(C(=O)Nc2nnn(CC)n2)cc1	12*	64	0	2.1	5
CC1CCN(C(=O)COC(=O)c2ccc3c(c2)OCCO3)CC1	8	.	0	.	2
N/C(=N\OC(=O)c1ccccc1[N+](=O)[O-])c1ccccn1	10*	104	1	3.9*	3
Cc1ccc(C(=O)Nc2nnc(C)s2)o1	5	-10	-1	1.2	-1
O=C(Oc1ccccc1)c1ccccc1	2	.	-1	.	2
Cc1c(O)ccc(C(=O)COc2ccc(F)cc2)c1O	12*	47	-1	2.2	1
c1ccc2c(c1)Cc1cc(CN3CCOCC3)ccc1-2	13*	97	0	3.1	3
CCOc1ccc2nc(N3CCC(C(=O)NCCCN4CCOCC4)CC3)sc2c1	12*	.	-1	.	2
CC1CC(=O)C2=C(C1)Nc1ccccc1N=C2 (stereo not drawn)	5	-2	-1	1	-2
COC[C@@H]1CCCN1c1cccc2c1S(=O)(=O)N(C1CC1)CCCO2	-2	.	-1	.	-1
CCCCNC(=O)O[C@H]1CC[C@@]23CCCN2C(=O)CCC[C@H]3[C@H]1CCC	-3	.	-1	.	-2
COC(=O)c1ccc(NC(=O)Nc2ccccc2C)cc1	12*	58	-2	2.2	-2
CCOC(=O)C(Cc1ccccc1)NC(=O)CCc1c(C)nc2nc(C)nn2c1C (stereo not drawn)	-1	-20	-1	1.1	1
CCOC(=O)C1(CCOc2ccccc2)CCN(Cc2ccc(-n3cccn3)cc2)CC1	-2	25	-2	3.9*	-3
NC1=NC(=O)/C(=C/c2cn(CCC(=O)O)nc2-c2ccc(Cl)cc2)S1	1	15	-1	1	-1
SMILES	hgDAF-12 ag	APP 5'UTR act	ssDAF-12 act	NF-kB neuron act	hcDAF-12 act
C[C@@H]1CN([C@H](C)CO)C(=O)CCCn2nncc2CO[C@H]1CN(C)C(=O)Nc1ccc2c(c1)OCCO2	7	.	1.5*	.	5
COc1nc(C)nc2c1sc1nc3c(cc12)COC(C)(C)C3	13*	55	0	2.6	0
COc1cc(/C=N/NC(=O)Nc2ccccc2)ccc1OC(C)=O	12*	39	0	2	3
NNc1nc2c(F)cccc2s1	4	142*	0	1.2	6
O=S1(=O)c2ccc(Br)cc2OC[C@H](Cc2ccccc2)N1Cc1cn(CCC2OCCCO2)nn1	2	.	-1	.	0
CCc1ccc2oc(C(=O)Nc3nonc3C)c(C)c2c1	11*	.	0	.	4
CCOC(=O)c1c(C)[nH]c2cc(Br)c(O)cc12	7	-44	-1	3.4*	-2
Oc1ccc(CN2CCN(Cc3ccccc3)CC2)c2cccnc12	-1	12	-1	6*	-1
COc1ccc(CNC2CCC23CCC(C)CC3)cc1 (stereo not drawn)	0	.	-1	.	-1
Oc1c(/C=N/c2ncn[nH]2)ccc2ccccc12	0	-8	1.2*	1	2
CCOC(=O)c1sc(=NC(=O)c2ccc(F)cc2)n(C)c1C	7	.	0	.	6.0*
Cc1cc(C=C2C(=O)c3ccccc3C2=O)c(C)n1C	4	99	0	6.3*	2
Cn1cccc1C(=O)NC1CCCCCC1	9	.	0	.	4
Cc1cc(SC(C)C(=O)Nc2ncc(Cl)cc2Cl)nc2ccccc12 (stereo not drawn)	-1	-1	0	3.4*	1
O=C(c1cnn(C(=O)COc2ccccc2F)c1)c1cc(F)ccc1O	3	.	-1	.	1
Cc1cc(C)cc(-c2nc(-c3ccncc3)no2)c1	3	3	-1	1.8	3
COc1cccc(N/C=C/C(=O)c2ccc(OC)c(OC)c2)c1	2	.	-1	.	-2
NS(=O)(=O)c1ccc(CCNC(=O)c2ccc(Cl)c(S(=O)(=O)NCc3ccco3)c2)cc1	-3	.	1.3*	.	1
Cc1ccc(/C=c2/sc3n(c2=O)CCCN=3)o1	6	28	-1	2.1	0
Cc1ccc(NC(=O)/C(C#N)=C(\N)C(Cl)(Cl)Cl)nc1	.	34	.	6.4*	.
Cc1ccc(C(=O)Nc2ccc3c(c2)CCC3)cc1	6	154*	0	6.4*	5
Cc1cc(C(=O)Nc2nc3c(s2)CCCC3)no1	9	152*	0	5.1*	4
C/C(=C\c1ccccc1)C(=O)Nc1ccc(Cl)cn1	12*	.	0	.	5.6*
Cc1ccc2oc(C(=O)N(C)Cc3ccon3)c(C)c2c1	10	.	0	.	6.5*
O=C(/C=C/c1cccc([N+](=O)[O-])c1)OCC(=O)N1CCN(C(=O)c2ccco2)CC1	12*	.	0	.	0
SMILES	hgDAF-12 ag	APP 5'UTR act	ssDAF-12 act	NF-kB neuron act	hcDAF-12 act
CCCNC(=O)Cn1cnc2sc(C(=O)Nc3ccc4c(c3)OCO4)c(C)c2c1=O	.	2	.	1.1	.
CCC(c1nc2ccccc2[nH]1)n1c(-c2cnccn2)nc2ccccc21 (stereo not drawn)	-1	.	1	.	-2
COc1ccccc1CC(=O)Nc1cc2oc3ccccc3c2cc1OC	-1	4	-1	1.5	-2
O=C(CNC(=O)c1cccs1)OCc1ccc(Br)cc1	0	.	-1	.	0
Cc1cc(NC(=O)Nc2cccc(F)c2)n(-c2ccccc2)n1	-2	.	-1	.	1
C=C(C)CNC(=O)CCc1nnc(C2(c3ccc(Cl)cc3)CCC2)o1	8	22	1	2.3	-1
CC1=CC(=O)C(C(C)C)=C/C1=N\OC(=O)c1cccc2nc(C)oc12	-2	19	0	1.7	5.7*
CCOC(=O)[C@@]12CCC3=C1N(CCC3)C(=O)[C@H](CC(=O)NCc1cccc(C(F)(F)F)c1)C2	-1	.	-2	.	-2
COC(=O)c1cc(-c2ccc3ccccc3c2)c(=O)n2c1CCC2	-2	.	-1	.	-1
